These results are taken from the OligoGym collection.
Note: reference of the scale not given here.

The target in one assay is FZR1. The experiment in a line: pooled miR-30 sensor sort-seq; sequence = guide strand. To be noted: shRNA.
In the case of AACATGGACAGCTTCTTCCCTG, the sensor-assay potency score (higher = more potent) was -0.261. In turn, TGAGAGGTCACAGAGCCGCGTC showed a sensor-assay potency score (higher = more potent) of -0.649.

Sequence TACACTGCAGTGGTTGTCCTGT returned a sensor-assay potency score (higher = more potent) of -0.434. In turn, TCTGTGGACCACTTGAGCCCGC showed a sensor-assay potency score (higher = more potent) of -0.976.

In the case of TTCTCATTCTCGTTAATCCTGT, the sensor-assay potency score (higher = more potent) was -0.581. The sequence TTCTGTGAGTAGCCGTGCGTGC displayed a sensor-assay potency score (higher = more potent) of -1.08. For TGTCCTGTCAGCGTGTTCCAGA, the sensor-assay potency score (higher = more potent) is -0.846. In the case of TTGCACACTTGGGAGCCCGTGT, the sensor-assay potency score (higher = more potent) was -0.748. Consider TGAGACTCCAGGATCCTCCAGG, for which the sensor-assay potency score (higher = more potent) is -0.492.

TTTGTCGAACGGGTTTTGCTAA: the sensor-assay potency score (higher = more potent) was -0.856.

The sequence TCTGGTTCTGTGAGTAGCCGTG came in with a sensor-assay potency score (higher = more potent) of -0.152.

A further assay addresses GAA. The description is as above. To be noted: shRNA.
In the case of TTTGATCGTGAAGTGGAGGCGG, the sensor-assay potency score (higher = more potent) was found to be 0.187. Consider TTCATGTCAATCCACATGCCGT, for which the sensor-assay potency score (higher = more potent) is -0.999. Consider TTTAGAATCTCCCAAGTCCTGT, for which the sensor-assay potency score (higher = more potent) was determined as 0.11. With TGAACGTGAAGTCCCTCCGGGA, the sensor-assay potency score (higher = more potent) was -0.701. TAGAGGTTCGCACCGGGCGTGG: the sensor-assay potency score (higher = more potent) is -1.37.

In turn, TTTGCAGGGATGTAGCAACAGC yielded a sensor-assay potency score (higher = more potent) of -1.16. Regarding TAACACAGAGCAGCCCTCCAGG, the sensor-assay potency score (higher = more potent) was -0.565. Sequence TTGTTGAACGTGAAGTCCCTCC displayed a sensor-assay potency score (higher = more potent) of 0.0246. In the case of TTGGTGTCGGGGCTGTAGGTGA, the sensor-assay potency score (higher = more potent) was -0.824. The sequence TCCTCGGAGAACTCCACGCTGT displayed a sensor-assay potency score (higher = more potent) of -1.76. TAAACTGCAGGATTTCTGGCAC: the sensor-assay potency score (higher = more potent) is -0.0629. For TTGTGCAGGTTGTAGTGTGTGG, the sensor-assay potency score (higher = more potent) is -0.0928. The sequence AATCTTATTAACACAGAGCAGC displayed a sensor-assay potency score (higher = more potent) of -1.53. The sequence TTAAGATTTAGAATCTCCCAAG registered a sensor-assay potency score (higher = more potent) of -0.492.

In turn, TTCTCCAGCTTGTAGCTGGGGT gave a sensor-assay potency score (higher = more potent) of -0.57. TACTGCTGCACCACGCTCTTGG returned a sensor-assay potency score (higher = more potent) of 0.362. Turning to TACAATCTTATTAACACAGAGC, the sensor-assay potency score (higher = more potent) is -0.86. Sequence TTAGCTGGATCTTTGATCGTGA returned a sensor-assay potency score (higher = more potent) of 0.689.

In the case of TTCACGATCGTGTTATTCCTGG, the sensor-assay potency score (higher = more potent) was -0.238.

Take TTGATCGTGAAGTGGAGGCGGT: the sensor-assay potency score (higher = more potent) was -0.412. In turn, TTAAACTGCAGGATTTCTGGCA registered a sensor-assay potency score (higher = more potent) of 0.151. On the same count and under the same terms, with TTGAACGTGAAGTCCCTCCGGG the figure was 0.671; with TTGTGGTTCCGCATGAAGGGGT, -0.144; with TAGTCCAGGTCGTTCCACTGGA, -0.244.

The target in a further assay is GAB3. The assay is described as above. As to conditions: shRNA.
Sequence TTGACCAGCTATCACATCTGGT returned a sensor-assay potency score (higher = more potent) of -0.37.

As for TTGCAGACCTGACTGATGCTGT, the sensor-assay potency score (higher = more potent) came out at 0.324. TTTCGATGTAGCTTTCTTCGTC registered a sensor-assay potency score (higher = more potent) of 0.694.

For the sequence TTATTCTGAAATTCCTTCCGAA, the sensor-assay potency score (higher = more potent) stood at 0.459. As to TTGCTGGAGTGCTTGTTCCTGT, the sensor-assay potency score (higher = more potent) was -0.331.
